“And” between values parts separate entries of the source, which are not always exact repeats. Equal entries are not always repeated. The campaign covered roughly 5,500 compounds. About 2,000 (36%) were called active. About 18% were inconclusive and are not listed. Cut-off read from the data, not from the text of the source: active = normalized growth mostly below about 0.91 (no sharp cut-off); inconclusive = no clear call, values can overlap the other calls; inactive = mostly above about 0.92. The list shows a part of the results.
Assay: chemical genetic growth profiling, strain panel (AID 1159580);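 note: tested at 20 µM; growth read once vehicle control cultures reached saturation at 30 °C; 1 = growth at the plate median or of vehicle wells; lower values mean less growth of the strain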
Details: S. cerevisiae deletion strains, growth OD

Measured: normalized growth

CC(=O)OCC(=O)[C@@]1(O)[C@H](OC(C)=O)CC2C3CCC4=CC(=O)C=C[C@]4(C)[C@@]3(F)[C@@H](O)C[C@@]21C (some centres not stated)
inactive: locus YAL013W, strain DEP1, hits give low values 0.993 | locus YAL021C, strain ccr4, hits give low values 0.982 | locus YAL026C, strain drs2, hits give low values 0.959 | locus YAL030W, strain snc1, hits give low values 0.995 | locus YBL061C, strain skt5, hits give low values 1 | locus YBR009C, strain hhf1, hits give low values 0.923 | locus YBR021W, strain FUR4, hits give low values 0.986 | locus YBR023C, strain chs3, hits give low values 0.981 | locus YBR171W, strain sec66, hits give low values 0.985 | locus YBR229C, strain ROT2, hits give low values 0.951 | locus YBR231C, strain swc5, hits give low values 1.01 | locus YBR279W, strain paf1, hits give low values 0.987 | locus YCL011C, strain gbp2, hits give low values 0.947 | locus YCL016C, strain dcc1, hits give low values 0.965 | locus YCL029C, strain bik1, hits give low values 0.99 | locus YCL069W, strain vba3, hits give low values 0.983 | locus YCR088W, strain abp1, hits give low values 0.987 | locus YDL005C, strain med2, hits give low values 0.993 | locus YDL035C, strain GPR1, hits give low values 0.973 | locus YDL040C, strain nat1, hits give low values 1 | locus YDL074C, strain BRE1, hits give low values 0.947 | locus YDL101C, strain DUN1, hits give low values 0.98 | locus YDL134C, strain PPH21, hits give low values 0.994 | locus YDL185W, strain tfp1, hits give low values 0.99 | locus YDL192W, strain arf1, hits give low values 0.997 | locus YDR001C, strain nth1, hits give low values 0.959 | locus YDR069C, strain doa4, hits give low values 1.01 | locus YDR101C, strain arx1, hits give low values 1.01 | locus YDR137W, strain rgp1, hits give low values 0.98 | locus YDR159W, strain sac3, hits give low values 0.923 | locus YDR162C, strain NBP2, hits give low values 0.988 | locus YDR195W, strain ref2 1.03 | locus YDR297W, strain sur2, hits give low values 0.987 | locus YDR318W, strain mcm21, hits give low values 0.994 | locus YDR334W, strain swr1, hits give low values 0.982 | locus YDR335W, strain msn5, hits give low values 0.983 | locus YDR388W, hits give low values 1 | locus YDR392W, strain spt3, hits give low values 0.913 | locus YDR502C, strain sam2, hits give low values 1 | locus YEL003W, strain gim4, hits give low values 0.992 | locus YEL037C, strain rad23, hits give low values 0.983 | locus YEL061C, strain CIN8 (second series), hits give low values 0.973 | locus YEL061C, strain CIN8, hits give low values 0.991 | locus YER015W, strain faa2, hits give low values 1 | locus YER016W, strain bim1, hits give low values 0.961 | locus YER110C, hits give low values 0.974 | locus YER111C, strain swi4, hits give low values 0.976 | locus YER155C, strain BEM2 (second series), hits give low values 1.04 | locus YER155C, strain BEM2, hits give low values 0.998 | locus YER167W, strain BCK2, hits give low values 0.991 | locus YFR010W, strain ubp6, hits give low values 0.983 | locus YGL078C, strain dbp3, hits give low values 0.995 | locus YGL086W, strain mad1, hits give low values 0.99 | locus YGL167C, strain pmr1, hits give low values 0.998 | locus YGL173C, strain kem1, hits give low values 1.01 | locus YGL227W, strain vid30, hits give low values 0.979 | locus YGL240W, strain doc1, hits give low values 1.02 | locus YGL248W, strain PDE1, hits give low values 0.975 | locus YGL253W, strain hxk2, hits give low values 0.964 | locus YGR135W, strain pre9, hits give low values 0.997 | locus YGR252W, strain gcn5, hits give low values 0.967 | locus YHR013C, strain ard1, hits give low values 0.948 | locus YHR027C, strain rpn1, hits give low values 0.966 | locus YHR030C, strain SLT2, hits give low values 0.995 and 0.971 | locus YHR079C, strain IRE1 (second series), hits give low values 1.01 | locus YHR079C, strain IRE1, hits give low values 0.964 | locus YHR094C, strain hxt1, hits give low values 1.01 | locus YHR129C, strain ARP1, hits give low values 0.977 | locus YHR142W, strain chs7, hits give low values 0.957 | locus YHR200W, strain rpn10, hits give low values 0.997 | locus YIL066C, strain RNR3, hits give low values 0.981 | locus YIL073C, strain SPO22, hits give low values 1.02 | locus YIL125W, strain kgd1, hits give low values 0.996 | locus YIR030C, strain dcg1, hits give low values 0.989 | locus YJL092W, strain hpr5, hits give low values 0.991 | locus YJL095W, strain BCK1 (second series), hits give low values 0.986 | locus YJL095W, strain BCK1, hits give low values 0.945 and 0.981 | locus YJL115W, strain asf1, hits give low values 0.972 | locus YJL129C, strain trk1, hits give low values 0.988 | locus YJL134W, strain LCB3, hits give low values 0.993 | locus YJL154C, strain vps35, hits give low values 0.986 | locus YJL164C, strain tpk1, hits give low values 0.974 | locus YJL166W, strain qcr8, hits give low values 1.04 | locus YJL168C, strain set2, hits give low values 0.999 | locus YJL187C, strain SWE1 (second series), hits give low values 0.975 | locus YJL187C, strain SWE1, hits give low values 0.984 | locus YJR043C, strain POL32, hits give low values 0.992

From PubChem BioAssay AID1159580 (chemical genetic matrix, 2015)
